Laboratory results published in ChEMBL document CHEMBL1201862, “PubChem BioAssay data set” (2004).
The campaign covered roughly 350,000 compounds. About 31,000 (8.9%) were called active. Inconclusive results (about 15%) are left out. The rule behind the calls is not given here. The sample as a whole holds a higher share of actives than the screen did.

target: T1, Histone-lysine N-methyltransferase EHMT2 (Homo sapiens) (UniProt Q96KQ7); experiment: qHTS Assay for Inhibitors of Histone Lysine Methyltransferase G9a. [Related pubchem assays (depositor defined):AID504404]; assay type: functional
T1 sequence (whole entry): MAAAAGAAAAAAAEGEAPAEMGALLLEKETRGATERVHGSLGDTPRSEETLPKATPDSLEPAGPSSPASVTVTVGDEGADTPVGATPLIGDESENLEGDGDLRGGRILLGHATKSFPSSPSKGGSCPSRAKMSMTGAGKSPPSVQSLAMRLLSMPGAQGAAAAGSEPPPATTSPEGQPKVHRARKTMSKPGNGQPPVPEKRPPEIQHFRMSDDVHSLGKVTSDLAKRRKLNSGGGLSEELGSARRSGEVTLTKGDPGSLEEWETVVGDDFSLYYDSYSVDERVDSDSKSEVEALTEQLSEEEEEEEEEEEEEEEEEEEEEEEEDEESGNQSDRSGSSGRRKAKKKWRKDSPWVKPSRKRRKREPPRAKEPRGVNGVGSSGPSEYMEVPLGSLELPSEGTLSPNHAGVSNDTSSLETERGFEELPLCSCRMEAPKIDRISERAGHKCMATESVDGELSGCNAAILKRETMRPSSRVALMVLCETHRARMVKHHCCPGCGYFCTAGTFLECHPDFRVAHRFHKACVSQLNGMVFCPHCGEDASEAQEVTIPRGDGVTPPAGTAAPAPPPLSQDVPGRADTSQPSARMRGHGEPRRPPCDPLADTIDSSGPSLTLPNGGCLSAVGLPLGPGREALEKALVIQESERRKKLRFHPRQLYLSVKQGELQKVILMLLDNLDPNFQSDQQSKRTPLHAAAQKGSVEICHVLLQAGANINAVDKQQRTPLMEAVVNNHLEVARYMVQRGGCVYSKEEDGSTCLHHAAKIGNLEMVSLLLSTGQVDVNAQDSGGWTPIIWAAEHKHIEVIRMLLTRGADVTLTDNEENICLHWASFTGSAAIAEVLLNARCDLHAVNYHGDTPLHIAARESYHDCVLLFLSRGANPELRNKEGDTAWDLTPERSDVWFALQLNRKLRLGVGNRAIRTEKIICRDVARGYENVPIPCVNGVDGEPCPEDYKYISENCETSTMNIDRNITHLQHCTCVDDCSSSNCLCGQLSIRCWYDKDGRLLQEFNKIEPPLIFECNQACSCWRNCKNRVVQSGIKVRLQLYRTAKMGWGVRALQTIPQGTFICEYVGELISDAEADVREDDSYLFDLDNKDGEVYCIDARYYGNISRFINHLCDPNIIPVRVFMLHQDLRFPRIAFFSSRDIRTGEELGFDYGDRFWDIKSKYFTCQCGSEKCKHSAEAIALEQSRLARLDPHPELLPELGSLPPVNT

Compound	Potency
Cl[Te]1(Cl)OCCO1	7.94 µM (active)
